Source: PubChem BioAssay (Tox21)
Inconclusive results are not listed. Active and inactive are the calls of the source. Calls come from the whole dose curve; as a rule, active = well fitted inhibition curve with a large enough effect in the repeat runs; inconclusive = weak or mixed curves, or effect the other way; inactive = no such curve, though single readings can be large or run the other way.
% is set by controls: 0 for no effect and ±100 for the full control effect.

What follows are molecules tested against Nuclear receptor subfamily 1 group I member 3 (Homo sapiens) (UniProt Q14994) (assay: qHTS assay to identify small molecule antagonists of the constitutive androstane receptor (CAR) signaling pathway (AID 1224838;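 note: HepG2 cells stably expressing hCAR with CYP2B6 luciferase reporter stimulated by CITCO; nearly all actives have a fitted effect of over 40% in size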)). Details: HepG2-CYP2B6-hCAR luciferase, CITCO-stimulated, 24 h; series mostly up to 92.4 µM; activity, negative = inhibition: at the top concentration.
Nuclear receptor subfamily 1 group I member 3 (Homo sapiens), sequence (Q14994 whole entry, looked up): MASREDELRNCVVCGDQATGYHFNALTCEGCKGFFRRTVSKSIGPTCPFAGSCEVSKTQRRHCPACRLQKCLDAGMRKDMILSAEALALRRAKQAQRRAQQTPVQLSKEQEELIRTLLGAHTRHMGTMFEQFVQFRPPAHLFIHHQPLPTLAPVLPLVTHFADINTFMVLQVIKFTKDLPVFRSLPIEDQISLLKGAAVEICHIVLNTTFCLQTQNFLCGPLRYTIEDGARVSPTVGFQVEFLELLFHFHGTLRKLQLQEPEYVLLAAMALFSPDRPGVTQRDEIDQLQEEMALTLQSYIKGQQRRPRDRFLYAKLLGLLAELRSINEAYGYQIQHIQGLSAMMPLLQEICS
From the text: U.S. Tox21 Program National Center for Advancing Translational Sciences [NCATS] NIH Chemical Genomics Center [NCGC] U.S. Environmental Protection Agency [EPA] National Institutes of Environmental Health Sciences [NIEHS] National Toxicology Program [NTP] U.S. Food and Drug Administration [FDA] Tox21 Assay Overview: The constitutive androstane receptor (CAR) is a nuclear receptor which regulates multiple drug metabolizing enzymes (DMEs) and transporters. Activating CAR will generally increase the transcription and subsequent translation of CYP2B6 and CYP3A4. These two DMEs represent about 50% of the drug metabolizing potential in the body. When CAR is deactivated, the metabolizing potential in the body will decrease, subsequently increasing the toxicity in the body or lowering the therapeutic potential of a pro-drug. Recently, there have also been studies performed indicating CARs role in energy metabolism and cancer therapy. Therefore, inhibiting CARs activity could have a potential effect on diabetes and cancer. Identifying environmental toxins and compounds which modulate CAR, through the use of the Tox21 10K compound collection, will be an important step in determining the toxicity and potential therapeutic effects these factors will have on the human body.
Tox21 Assay Protocol Summary: A double-stable (hCAR and CYP2B6-2.2kb) transfected cell line, derived from human hepatoma (HepG2) cells, was utilized for the duration of the quantitative high-throughput screens. The HepG2-CYP2B6-hCAR cells suspended in DMEM culture medium supplemented with 10% FBS, 5 ug/mL blasticidin, 0.5 mg/mL geneticin, 100 U/mL penicillin and 100 ug/mL streptomycin were dispensed at 2500 cells/4 uL/well in 1536-well white solid bottom plates using a Multidrop Combi. After the assay plates were incubated at 37 C/5% CO2 for 4 hrs, 23 nL of compounds at 15 concentrations (from 5-48 columns) or positive control (from 1 to 4 columns) were transferred to the assay plates using a Pintool station. One uL of CITCO, was added using a Flying Reagent Dispenser to generate a final concentration of 50 nM CITCO inside each well. After a 24 hr incubation period at 37 C/5% CO2, four uL of ONE-Glo reagent was added into the assay plates using a Flying Reagent Dispenser. After a 30 min incubation period at room temperature, the luminescence intensity in the assay plates was measured using a ViewLux plate reader.
In the case of `CCOC(=O)[C@H](CCc1ccccc1)N[C@@H](C)C(=O)N1C(=O)N(C)C[C@H]1C(=O)O`, the “activity, negative = inhibition” value is reported as 23% [at 42.5 µM] (inactive). For `COc1cc2c(cc1OC)C(=O)CC2`, the “activity, negative = inhibition” value was 28.6% [at 42.5 µM] (inactive). With `O=C1O[C@@H]2[C@@H](O)[C@H](O)O[C@@H]2[C@H]1O` the “activity, negative = inhibition” value was -2.02% (inactive). For `COCCOC(=O)C1=C(C)NC(C)=C(C(=O)OC(C)C)C1c1cccc([N+](=O)[O-])c1` (stereo not given), the “activity, negative = inhibition” value was 58.7% [at 42.5 µM] (inactive). For `CCOc1cc(NC(C)=O)ccc1C(=O)OC`, the “activity, negative = inhibition” value was 46.1% [at 42.5 µM] (inactive). In the case of `CCCCCCCCOS(=O)(=O)O`, the “activity, negative = inhibition” value is reported as -15.8% (inactive). `Nc1cccc(O)c1` was tested, and the “activity, negative = inhibition” value was 58.9% (inactive). For `CC1=C(C(=O)O)N2C(=O)[C@@H](NC(=O)[C@H](N)c3ccc(O)cc3)[C@H]2SC1`, the “activity, negative = inhibition” value was -5.11% [at 42.5 µM] (inactive). For `C=CC(OCC)OCC`, the “activity, negative = inhibition” value was 15.2% (inactive). With `Cc1ccc(S(=O)(=O)O)c(C)c1` the “activity, negative = inhibition” value was 16.3% (inactive). For `COC(=O)c1ccccc1C(=O)c1ccc(OCCN2CCCCC2)cc1`, the “activity, negative = inhibition” value was 40.6% [at 42.5 µM] (inactive). With `CCN(C)C(=O)Oc1cccc([C@H](C)N(C)C)c1` the “activity, negative = inhibition” value was -7.1% [at 42.5 µM] (inactive). For `O=C(CS(=O)Cc1ccco1)NC/C=C\COc1cc(CN2CCCCC2)ccn1` (stereo not given), the “activity, negative = inhibition” value was 7.87% [at 42.5 µM] (inactive). In the case of `CCC(C=O)CC`, the “activity, negative = inhibition” value is reported as 5.78% (inactive). In the case of `CC(=O)Nc1ccc(S(=O)(=O)Nc2ccc([N+](=O)[O-])cc2)cc1`, the “activity, negative = inhibition” value is reported as 8.05% [at 42.5 µM] (inactive). With `CNC(=O)[C@H]1O[C@@H](n2cnc3c(NCc4cc(Cl)ccc4OCc4cc(C)no4)ncnc32)[C@H](O)[C@@H]1N` the “activity, negative = inhibition” value was 5.42% (inactive). In the case of `CC1(CO)CN(c2ccccc2)NC1=O` (stereo not given), the “activity, negative = inhibition” value is reported as 77.8% (inactive). With `CC/C=C\CC1=C(C)CCC1=O` the “activity, negative = inhibition” value was 34% (inactive). For `NS(=O)(=O)c1cc2c(cc1Cl)CN(C1CCCCC1)C2=O`, the “activity, negative = inhibition” value was 47.5% [at 42.5 µM] (inactive). For `O=C1c2ccccc2C(=O)N1CCl`, the “activity, negative = inhibition” value was -10.8% (inactive). For `COP(=O)(OC)OC(c1ccc(Cl)cc1)P(=O)(OC)OC` (stereo not given), the “activity, negative = inhibition” value was 15.7% [at 42.5 µM] (inactive). `N#Cc1ccc(C(=O)O)cc1` was tested, and the “activity, negative = inhibition” value was -4.25% (inactive). For `O=P(O)(O)OP(=O)(O)O`, the “activity, negative = inhibition” value was -10.8% (inactive). For `CCC(CC)CO`, the “activity, negative = inhibition” value was 0.955% (inactive). With `CCCCCCCCCCCCCC` the “activity, negative = inhibition” value was 7.44% (inactive). `CC(C)(C)NC(N)=O` was tested, and the “activity, negative = inhibition” value was -5.94% (inactive). In the case of `CCCCCOC(=O)CCC`, the “activity, negative = inhibition” value is reported as 8.35% (inactive). `OC[C@H](Cc1cccc(O)c1)[C@H](CO)Cc1cccc(O)c1` was tested, and the “activity, negative = inhibition” value was 8.65% (inactive). With `CC(C)CCCCOC(=O)c1ccccc1C(=O)OCCCCC(C)C` the “activity, negative = inhibition” value was 13.1% (inactive). `CCCC/C=C/C=C\C=O` was tested, and the “activity, negative = inhibition” value was 0.958% (inactive). With `CN(C)c1ccc(C=O)cc1` the “activity, negative = inhibition” value was 37.3% (inactive). For `CCOCCOC(=O)/C=C/c1ccc(OC)cc1`, the “activity, negative = inhibition” value was 128% [at 42.5 µM] (inactive). In the case of `N[C@@H](CCC(=O)Nc1ccc([N+](=O)[O-])cc1)C(=O)O`, the “activity, negative = inhibition” value is reported as 35.8% (inactive). `CCOCCOCCOCC` was tested, and the “activity, negative = inhibition” value was 0.492% (inactive). For `CC(C)(C)c1cc(CCC(=O)NN)cc(C(C)(C)C)c1O`, the “activity, negative = inhibition” value was 48.9% (inactive). For `CCn1ccc(NS(=O)(=O)c2ccc(N)cc2)nc1=O`, the “activity, negative = inhibition” value was -17% [at 42.5 µM] (inactive). In the case of `CCOC(=O)c1ccc(OC(=O)CCCCCN=C(N)N)cc1`, the “activity, negative = inhibition” value is reported as 118% [at 42.5 µM] (inactive). For `CC(C)(C)c1n[nH]c(=S)n(N)c1=O`, the “activity, negative = inhibition” value was 29.4% (inactive). In the case of `CC(C)=O`, the “activity, negative = inhibition” value is reported as -11.2% (inactive). `CCCOC(OCCC)OCCC` was tested, and the “activity, negative = inhibition” value was -5.69% (inactive).
